The full list was thinned out, with hits kept by preference.
RBX1-CUL1 inh – inhibitors of human ROC1-CUL1 ubiquitin ligase activity; inhibition, % at 10 µM; AID 1347404; in vitro K48 di-Ub FRET, acceptor:donor ratio, 45 min; P62877+Q13616; 140,000 compounds, 0.6% hits; in the data active = inhibition above about 25%
An asterisk follows results filed as active.

SMILES	RBX1-CUL1 inh
Cc1nn(C)c(C)c1CCC(=O)NCc1nc(-c2ccc(NC(=O)Cc3ccccc3)cc2)oc1C	39*
COC(=O)c1c(S(=O)(=O)N2CCCC2)sc2c1CCN(C(=O)c1cc3ccccc3o1)C2	-5
O=C1COc2cc3c(cc2N1)OCO3	-6
CCc1ccc(-c2[nH]c3c(c2-c2sc(C)c(C(=O)OC)c2O)c(=O)[nH]c(=O)n3C)cc1	7
CCOC(=O)C1CCN(S(=O)(=O)c2ccc(OCC)cc2)CC1	6
CC(C)c1n[nH]c2c1CN(C(=O)Cc1cn3ccsc3n1)CC2	7
Cc1sc2nc(SCC(=O)c3ccc(O)c(O)c3)[nH]c(=O)c2c1C	67*
CCc1cccc2c(/C=C3/C(=O)NC(=S)N(CC)C3=O)cn(CCOc3ccccc3Cl)c12	-2
CN1N=C(C(=O)N2CCCC(CCc3c(F)cccc3F)C2)CCC1=O (configuration not stated)	3
N#CC(C#N)=C/C=C(/Cl)c1ccccc1	11
FC(F)(F)c1ccc(N2CCN(c3ccccc3)CC2)nc1	2
COc1c(I)cc(I)cc1/C=C1\C(=O)NN(c2cccc(Cl)c2)C1=O	48*
COc1cc(CC2=NC(=O)N(Cc3ccc(C)cc3)C2=O)ccc1OCc1cccc(C(=O)O)c1	17
O=C(O)CN1C(=O)/C(=C\c2cc(Cl)cc(Br)c2O)SC1=S	81*
COc1ccc(/C=N/NC(=O)Cn2cnc3sc4c(c3c2=O)CCC(C)C4)cc1OC (configuration not stated)	4
Cc1ccc(N2NC(=O)/C(=C/c3cc4c(cc3Cl)OCO4)C2=O)cc1C	65*
CCCN1C(=O)/C(=C/c2ccco2)SC1=Nc1ccc(OCC)cc1	-1
Cc1[nH]n(-c2ccccc2)c(=O)c1C(c1ccccc1O)c1c(C)[nH]n(-c2ccccc2)c1=O	-7
COc1cc(/C=C2\SC(=Nc3cc(C)cc(C)c3)NC2=O)cc(Br)c1O	8
Cc1cc(C)n(COCC(C)C)n1	-8
O=C1NN(c2cccc(Cl)c2)C(=O)/C1=C/c1cc(I)cc(I)c1O	1
COc1cc(/C=C2\C(=O)NN(c3ccccc3)C2=O)cc(Cl)c1OCCCOc1cccc(C)c1	23
Cc1ccc(OCC(=O)Nc2nc(-c3ccc(S(=O)(=O)N4CCOCC4)cc3)cs2)cc1C	-1
CC1=C(Sc2ccccc2)C(=O)c2ccccc2C1=O	-7
Brc1ccc(-c2ccc3c4ccccc4cc-3o2)cc1	1
SMILES	RBX1-CUL1 inh
COc1ccc(-c2cc(-c3ccccc3)c3c(N)c(C(=O)NNC(=O)c4ccc(C)cc4)sc3n2)cc1	-1
CCc1cccc(C)c1-n1c(C)cc(/C=C2\C(=O)NC(=S)N(c3ccccc3F)C2=O)c1C	-8
Cc1nnc(N2C(=O)C(=O)C(C(=O)c3cc4ccccc4o3)C2c2ccc(Cl)c(Cl)c2)s1 (configuration not stated)	-9
N#Cc1ccc(-c2ccc(/C=C3\SC(=Nc4ccccc4)N(Cc4ccco4)C3=O)o2)cc1	53*
C=CC[C@@H]1CC=C[C@@H](C)N1C(=O)c1coc(COc2cccc(OC)c2)n1	-7
CCOc1cc(/C=C2\C(=O)NN(c3ccc(I)cc3)C2=O)ccc1O	0
CC(C)OC(=O)c1ccc(-c2ccc(/C=C3/C(=O)NN(c4ccccc4)C3=O)o2)cc1	3
Nc1cc2nsnc2cc1Br	96*
CN(C)/C=C1\C(=O)N(c2c(Cl)cccc2Cl)c2cc(C=C(C#N)C#N)ccc21	34*
COc1ccc(-c2cc(C(F)(F)F)n3nc(C(=O)NCc4ccco4)c(Br)c3n2)cc1	29*
CC1=NN(CCC(C)C)c2nc3c(c(=O)n(C)c(=O)n3C)n2C1	5
O=C(Cc1c[nH]c2ccccc12)NCCNC(=O)Cc1c[nH]c2ccccc12	5
CN(C)c1ccc(C(=O)N2CCCC(CCC(=O)NC3CC3)C2)cc1 (configuration not stated)	-4
COc1ccc(S(=O)(=O)Nc2ccc(-c3cn4ccsc4n3)cc2)cc1C	4
Cc1cc(O)ccc1NC(=O)COc1cccc2ccccc12	3
O=C(Nc1ccc2nc(SCC(=O)N3CCCC3)sc2c1)c1cccc(Cl)c1	-2
Cc1n[nH]c(=S)n1/N=C/c1ccc(N(C)C)cc1	0
CC(NC(=O)c1cc([N+](=O)[O-])cc2c1-c1c(cc([N+](=O)[O-])cc1[N+](=O)[O-])C2=C(C#N)C#N)c1ccccc1 (configuration not stated)	39*
CCCCNC(=O)N1CCN(Cc2ccccc2)CC1	10
C#CCOc1ccccc1/C=N/NC(=O)C(O)c1ccccc1 (configuration not stated)	-4
CC(C)CNC(=O)c1coc(COc2cccc3cccnc23)n1	6
C=C(C)Cn1c(=O)c2c(nc3n(-c4ccc(F)cc4)c(C)cn23)n(C)c1=O	-2
CCN1CCN(C(=O)C2CCN(S(=O)(=O)CC)CC2)CC1	10
Cc1ccc(C(=O)Nc2ccc(Cl)c(Cl)c2)cc1C	-4
CN(C)/C=C1/N=C2C=C(c3ccccc3)c3cc(Cl)ccc3N2C1=O	0
SMILES	RBX1-CUL1 inh
O=C(Nc1ccc(Cl)cc1C(=O)NCCCCO)c1ccc(Cl)cc1Cl	6
O=C(CSc1nc2scc(-c3ccccc3)c2c(=O)n1-c1ccccc1)Nc1ccccc1C(F)(F)F	-7
O=C(O)C(Cc1cccc2ccccc12)(CC1CCCO1)C(=O)O (configuration not stated)	6
Cc1ccc(C(=O)Nc2cccc(C(C)O)c2)cc1 (configuration not stated)	5
Cc1c(C(c2ccc(Br)cc2)C2C(=O)Oc3ccccc3C2=O)c(=O)n(-c2ccccc2)n1C (configuration not stated)	-3
OCCC1CN(Cc2ccc(CO)o2)CCN1Cc1ccccc1 (configuration not stated)	-4
CC1=NN(c2ccc(S(N)(=O)=O)cc2)C(=O)/C1=C\c1ccc(N(C)C)cc1	7

Bioassay records from PubChem.
